Screens: PubChem, Corson Lab, School of Medicine, Indiana University
This excerpt belongs to a sample that is enriched for hits.
FECH inh: inhibitors of human ferrochelatase | P22830 | purified FECH, Ni-mesoporphyrin absorbance 550 nm | calls only at 10 µM (by protocol) | 20,000 tested, 3.3% active | AID 1671448;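 active = enzyme reaction rate more than 3 SD below the solvent-only control wells on the same plate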;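 note: lower slope than DMSO wells means FECH inhibition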
Target sequence (P22830 whole entry, looked up): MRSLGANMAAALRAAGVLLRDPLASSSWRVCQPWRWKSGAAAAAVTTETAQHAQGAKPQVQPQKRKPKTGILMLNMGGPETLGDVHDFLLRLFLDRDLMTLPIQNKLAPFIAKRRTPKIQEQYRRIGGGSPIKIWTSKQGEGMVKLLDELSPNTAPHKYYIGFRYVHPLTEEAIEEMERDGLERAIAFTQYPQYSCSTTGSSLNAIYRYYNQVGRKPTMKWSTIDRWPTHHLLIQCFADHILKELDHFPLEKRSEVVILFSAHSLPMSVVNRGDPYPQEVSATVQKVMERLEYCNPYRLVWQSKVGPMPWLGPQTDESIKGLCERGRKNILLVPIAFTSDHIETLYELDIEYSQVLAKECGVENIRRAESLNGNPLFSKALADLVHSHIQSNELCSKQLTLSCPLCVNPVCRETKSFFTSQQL
The depositor's hits bear a star.

`CCCCN(Cc1ccsc1)C(=O)c1c(C)nc2ncccn12` gave FECH inh inactive.
Cc1cccc(NCc2cc(=O)n3[nH]c(-c4ccc(C(C)(C)C)cc4)nc3n2)c1C was read as FECH inh inactive.
`C1=CC[C@H]2CN(c3nncs3)C[C@H]2C1` gave FECH inh inactive.
CNc1cc(-c2ccc3cn[nH]c3c2)c2cc[nH]c2n1 was read as FECH inh inactive.
CCCC(=O)Nc1nc2n(n1)C(c1ccccc1Cl)C=C(c1ccc(Cl)cc1)N2 (configuration not stated) was read as FECH inh active.
`C=C(C)COc1ccccc1C(=O)N1C[C@@H]2CC[C@H]1C2` gave FECH inh inactive.
For CCN(CC)c1nc(Nc2ccc(OC)cc2)c2cnn(-c3ccccc3)c2n1 the results were FECH inh active.
For Cc1ccc(C)c(CN2CCCN(CC(=O)Nc3ccc(C)c(F)c3)S2(=O)=O)c1 the results were FECH inh inactive.
Cc1ccc(-n2c(CN3CCN(S(=O)(=O)c4cccs4)CC3)nc3cccnc32)cc1 was read as FECH inh active.
CCCCOc1ccc(C(=O)Nc2ccc(Nc3nc(C)cc(Nc4ccc(C)cc4)n3)cc2)cc1 was read as FECH inh inactive.
`O=C(NCCN1CCCc2ccccc21)C1CCCN1c1nnc(N2CCCC2=O)s1` (configuration not stated) gave FECH inh inactive.
c1cncc(Cc2nnc3n2CCN(c2nccc(C4CCCC4)n2)CC3)c1 was read as FECH inh inactive.
For CCC(C)NC(=O)c1ccc(Cn2c(=O)c3cc(OC)c(OC)cc3n(CC(=O)NC(C)C)c2=O)cc1 (configuration not stated) the results were FECH inh inactive.
For COc1ccc(NC(=O)CN2CCN(Cc3ccc(C)cc3)S2(=O)=O)cc1 the results were FECH inh inactive.
c1ccc(-c2ncn(CCc3cccs3)c2C2CCOC2)cc1 (configuration not stated) was read as FECH inh inactive.
Screening CCc1ccc(S(=O)(=O)N2CCN(c3nc(C)cc(N4CCCCC4)n3)CC2)cc1 returned FECH inh inactive.
For O=c1c2c(nc3nc(CNc4cccc(C(F)(F)F)c4)[nH]n13)CCC2 the results were FECH inh active.
Screening CCc1ccc(NCc2cc(=O)n3[nH]c(NCc4ccc(OC)cc4)nc3n2)cc1 returned FECH inh inactive.
For Cc1ccc(NC(=O)CN2CCCN(Cc3ccc(Cl)cc3)S2(=O)=O)c(C)c1 the results were FECH inh inactive.
COc1ccc(-c2cc3n(n2)CCC(=O)N3Cc2ccc(C(=O)NCc3cccc(OC)c3)cc2)cc1 was read as FECH inh inactive.
CCc1ccc(NCc2cc(=O)n3[nH]c(NCc4ccccc4)nc3n2)cc1 was read as FECH inh inactive.
CCc1ccc2c(c1)-c1ccccc1S(=O)(=O)N2CC(=O)N1CCN(CC)CC1 was read as FECH inh active.
`Cc1cc(NC(=O)c2ccc(F)c(F)c2)n(-c2ncnc3c2cnn3-c2cccc(C)c2C)n1` gave FECH inh inactive.
Cc1ccc(NC(=O)CNCCNc2ncccc2C)c(C)c1 was read as FECH inh active.
`O=C(NCCc1c[nH]c2ccccc12)c1nc[nH]c1C(=O)NCc1ccccn1` gave FECH inh inactive.
For Cc1cccc(N(Cc2nc3nc(C)cc(C)n3n2)C(=O)c2ccccc2F)c1 the results were FECH inh inactive.
CCc1nnc(CN(C(=O)c2oc3cc(OC)ccc3c2C)C(C)C)o1 was read as FECH inh inactive.
For CC[C@H]1CN(C(=O)c2cnc(N3CCN(C)CC3)nc2C)CC[C@@]1(C)O the results were FECH inh inactive.
Screening COCC(=O)N1CCCN(C(=O)c2cc3ccc(C(C)C)cc3[nH]2)CC1 returned FECH inh inactive.
`Cc1ccc(C2(CN(C)Cc3cc(C(C)C)on3)CCNCC2)nc1` gave FECH inh inactive.
`CCCc1cc(=O)n2[nH]c(CNc3c(C)cccc3C)nc2n1` gave FECH inh inactive.
CCc1cc(CN(C)C(=O)c2cnon2)on1 was read as FECH inh inactive.
For O=C(CN1CCCN(Cc2cccc(Cl)c2)S1(=O)=O)Nc1ccc2c(c1)OCO2 the results were FECH inh inactive.
Cc1cccc(N2CCN(c3ncc(NS(=O)(=O)c4ccccc4C)cc3C(=O)O)CC2C)c1 (configuration not stated) was read as FECH inh inactive.
For O=C1CC(C(=O)NCCc2ccccc2)N=C(Nc2ccc(F)cc2)N1 (configuration not stated) the results were FECH inh inactive.
`Cn1ncc2c(NCCNC(=O)c3cccnc3)nc(C(C)(C)C)nc21` gave FECH inh inactive.
`COc1coc(CN2CCCC3(C2)CN(C)C(=O)O3)cc1=O` (configuration not stated) gave FECH inh inactive.
`CCN(CC)S(=O)(=O)N1CCC(C(=O)Nc2ccc3nc(CCc4ccccc4)[nH]c3c2)CC1` gave FECH inh active.
For COc1ccc(CCNC(=O)CN2c3ccc(C(C)C)cc3-c3ccccc3S2(=O)=O)cc1 the results were FECH inh inactive.
For Cc1ccc(-c2nc(C)cc(OCC(=O)Nc3ccc(C)c(F)c3)n2)cc1 the results were FECH inh active.
`CCc1ccc(Cn2c(CNS(=O)(=O)c3ccc(C)cc3)nc3cccnc32)cc1` gave FECH inh inactive.
For Cc1cc(N(C)C)nc(Nc2ccc(NC(=O)COc3ccccc3)cc2)n1 the results were FECH inh inactive.
CN(C)CCNC(=O)c1nc[nH]c1C(=O)NCc1ccccn1 was read as FECH inh inactive.
For CC/C=C\CCCN1CCC2(CC1)CNC(=O)C2 the results were FECH inh inactive.
Screening CCCc1c(C)nc2ncnn2c1Sc1ccc(NC(=O)c2ccccc2OC)cc1 returned FECH inh inactive.
For Clc1ccc(C2CN(Cc3cc(-c4cccnc4)no3)CCO2)cc1 (configuration not stated) the results were FECH inh inactive.
`Cc1cccc(CN2CC(=O)N(Cc3ccc(Cl)cc3)c3ccccc3S2(=O)=O)c1` gave FECH inh inactive.
Screening CN(C)CCCn1c(=O)c2cnc(-c3ccc(Cl)cc3)nc2n(C)c1=O returned FECH inh inactive.
Screening c1cncc(-c2nc3c(c(NCCc4c[nH]c5ccccc45)n2)CCNC3)c1 returned FECH inh inactive.
Screening Cc1ccc(NS(=O)(=O)c2cc(N3C(=O)CCS3(=O)=O)ccc2C)cc1 returned FECH inh inactive.
Screening CN1CCNC(=O)C12CCN(C(=O)c1nc(-c3ccccc3)cs1)CC2 returned FECH inh inactive.
O=C(Nc1nc2n(n1)C(c1ccccc1Cl)C=C(c1ccc(Cl)cc1)N2)c1ccco1 (configuration not stated) was read as FECH inh active.
Screening CCOc1ccccc1C(=O)Nc1ccc(Sc2c(CC)c(C)nc3ncnn23)cc1 returned FECH inh active.
`COc1ccccc1CN(Cc1cccnc1)C(=O)c1sc(C)nc1C` gave FECH inh inactive.
For CCc1nc(OCC(=O)NCc2ccccc2OC)c2c(-c3ccc(F)cc3)noc2n1 the results were FECH inh inactive.
